# Laboratory results as given in PubChem BioAssay AID434973 (Sanford-Burnham Center for Chemical Genomics, 2010).
# Among all 330,000 compounds or so, about 4,900 (1.5%) were called active. The entries come from a sample that favours actives as a whole. Values without a mark were called inactive.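 The calls were made as follows: active = inhibition above about 50% at the single test dose (limit read from the data); inactive = the rest.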
# Target: Sentrin-specific protease 7 (Homo sapiens) (UniProt Q9BQF6)
# Experiment: SENP7 protease inhibitors, primary screen, biochemical, luminescence, uHTS (AID 434973);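 also: plate controls were DMSO with enzyme for no effect and no enzyme buffer wells for full effect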
# Settings: recombinant SENP7, Z-RLRGG-aminoluciferin luminescence, 40 min; at 5 µM; stronger effect = higher value
row,Compound,inhibition
1,CCOC(=O)c1sc(NC(=O)c2ccncc2)nc1C,91.1% (active)
2,Cc1cc(N2CCOCC2)nc(-c2ccc(Br)cc2)n1,-7.07%
3,Cn1nc(-c2ccccc2)c(CSc2cccc(Cl)c2)c1Cl,2.83%
4,CC(C)c1ccc(NC(=O)CCN2C(=O)c3ccc([N+](=O)[O-])cc3C2=O)cc1,-0.0494%
5,CC12C(=O)N(c3ccccc3)C(=O)C1C(c1ccccc1)N1CCCN12 (stereo unspecified),-4.08%
6,COCn1c(C(O)c2ccccc2)cc2ccccc21 (stereo unspecified),12.5%
7,Cc1cccc(Nc2nc(-c3ccccc3)cs2)n1,92.9% (active)
8,Cc1ccc(-c2cn3cc(C)ccc3n2)cc1,86.5% (active)
9,O=C(Nc1nnc(C2CC2)s1)c1cc(Cl)sc1Cl,5.7%
10,Cn1cccc1C(=O)OCC(=O)c1ccc(Br)s1,82.4% (active)
11,O=C(c1ccc(CSc2ccccc2)cc1)N1CCCCCC1,72.6% (active)
12,CN(CCC(=O)Nc1cc(S(=O)(=O)N(C)C)ccc1Cl)CC(=O)Nc1ccc(F)cc1,4.2%
13,CCCS(=O)(=O)N1CCC(C(=O)NCCCN(C)Cc2ccccc2)CC1,-8.04%
14,COC(=O)C(=Nc1ccccc1)/C(C(=O)C(=O)N(C)c1ccccc1)=C(\O)c1ccc(Cl)cc1,-1.49%
15,CN(C)C(=O)c1ccc(NC(=O)COC(=O)c2cc3c(s2)CCCCC3)cc1,-2.04%
16,COC(=O)Cc1ccc(OC(=O)C2CCN(S(=O)(=O)c3ccc(OC)c(OC)c3)CC2)cc1,-4.03%
17,COc1ccccc1NC(=O)c1ccc2nc(N3C(=O)CCC3=O)sc2c1,-10.2%
18,Cc1cccc(-n2c(C)cc(/C=N\NC(=O)c3cccs3)c2C)c1,-3.16%
19,CCc1noc(C)c1C(=O)Nc1nc(-c2ccccc2)cs1,0.582%
20,COc1ccc(C2/C(=C(/O)c3ccc(OC(C)C)cc3)C(=O)C(=O)N2CCCN2CCOCC2)cc1 (stereo unspecified),-3.1%
21,COc1cc2ccccc2cc1C(=O)Nc1ccncc1,7.87%

row,Compound,inhibition
1,CC(C)Oc1ccc(C(=O)NCC(=O)Nc2ccc3c(c2)CCC3)cc1,3.44%
2,O=S(=O)(Nc1ccc2nc(N3CCOCC3)sc2c1)c1ccccc1,-7.76%
3,O=C(Nc1ccc2c(c1)OCCO2)c1ccoc1,-0.659%
4,Cc1cccc(NC(=O)c2cccnc2Cl)n1,5.58%
5,COc1ccc(CN2CCOC2=O)cc1OC,0.943%
6,COc1ccc(/C=N/NC(=O)c2cc(-c3cccc(C)c3)nc3ccccc23)cc1O,7.7%
7,CCc1ccc(OCC(=O)OCC(=O)c2c(N)n(C)c(=O)n(C)c2=O)cc1,-1.23%
8,Cc1ccnc(NC(=O)CCCOc2ccccc2)c1,-12.2%
9,CSc1nsc(NC(=O)Nc2ccccc2)n1,34.9%
10,COc1ccc(C(=O)Nc2cc(C)c(NC(=O)c3ccccc3OC)cn2)cc1,9.47%
11,Cc1ccc(SCC(=O)Nc2ncc(C)s2)cc1,-2.81%
12,Cc1ccc(S(=O)(=O)/N=S(\C)C(C)C)cc1 (stereo unspecified),-7.18%
13,O=C(c1ccc(F)cc1)n1cc(C(=S)N2CCOCC2)c2ccccc21,-1.66%
14,O=C(Nc1ccccc1)c1cc2ccccc2[nH]1,76% (active)
15,CCN(CC)C(=O)CSc1ncnc2c1cnn2-c1ccccc1,2.6%
16,COc1ccc(-c2cn3ccc(C)cc3n2)cc1,98.1% (active)
17,O=C(COC(=O)c1ccc2c(c1)OCCO2)NCc1ccccc1Cl,-9.15%
18,CC1CCN(C(=O)C2CCN(S(=O)(=O)N3CCC4(CC3)OCCO4)CC2)CC1,6.94%
19,O=S(=O)(NCCS(=O)(=O)N1CCN(c2ccccc2)CC1)c1ccc(F)cc1,9.28%
20,CCNC(=O)N1CCCC(C(=O)c2ccc(-c3ccccc3)cc2)C1 (stereo unspecified),3.16%
21,Cc1ccnc(-n2sc3ccccc3c2=O)n1,-5.5%

row,Compound,inhibition
1,COc1cccc(NCCC(=O)c2cccc([N+](=O)[O-])c2)c1,13.1%
2,NC(=O)Cc1nc2scc(-c3ccc(Cl)cc3)c2c(=O)[nH]1,-2.34%
3,C/C(=N\NC(=S)Nc1ccc(C)cc1)c1cc2ccccc2o1,-0.14%
4,COc1ccc(C(=O)Nc2nc(-c3ccc(OC)cc3)c(-c3ccc([N+](=O)[O-])cc3)s2)cc1,-0.702%
5,COc1ccccc1C(=O)NNC(=O)c1ccc(NC(=O)c2ccccc2)cc1,11.6%
6,Cc1ccc2nc(-c3ccc(Br)cc3)cn2c1,89.3% (active)
7,CCCc1cc(=O)oc2c(C)c(OCC(=O)Nc3ccccn3)ccc12,70.1% (active)
8,Cc1noc(C)c1/C=N/Nc1ccc2ccccc2n1,52.5% (active)
9,Cn1c(-c2ccc(C(=O)c3ccccc3)s2)nc2ccccc21,98.5% (active)
10,O=C(Nc1ccccc1)c1ccc2nsnc2c1,35.8%
11,O=[N+]([O-])c1cc(C(F)(F)F)ccc1NN=C1CCCC1,5.78%
12,O=C(COC(=O)C12CC3CC(CC(O)(C3)C1)C2)NC12CC3CC(CC(C3)C1)C2,-5.6%
13,COc1ccc(-n2cnnc2SCC(=O)Nc2cccc([N+](=O)[O-])c2)cc1,-4.85%
14,C/C(=N\NC(=O)CC(C)C)c1c(C(F)(F)F)[nH]n(-c2nc3ccccc3s2)c1=O,98.7% (active)
15,Nc1nonc1-c1noc(-c2ccc(Br)o2)n1,9.66%
16,Cc1nc(N2CCCCC2)sc1C=O,11.3%
17,Cc1ccc(/C(N)=N/OC(=O)COc2ccc(Cl)c(C)c2)cc1,-1.43%
18,COc1cccc(C(=O)Nc2nnc(S(=O)(=O)N3CCOCC3)s2)c1,-5.71%
19,O=C(Nc1ccc(-c2nnc(-c3ccccc3)o2)cc1)C1CCCO1 (stereo unspecified),60.2% (active)
